Experiment [1] is described as follows: qHTS assay for small molecules that induce genotoxicity in human embryonic kidney cells expressing luciferase-tagged ATAD5 (AID 651632). Also: nearly all actives have a fitted effect of over 15% in size. The method, boiled down:
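A rise in luciferase signal from ATAD5-tagged HEK293T cells marks genetic stress. Cells were exposed to compounds for 16 hr at 37C, 5% CO2, then luciferase was quantified after a 30 min room-temperature incubation with Amplite.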
A general note: qHTS replaces the single test concentration by a dilution series.

Experiment [2] in a line: qHTS assay for small molecule agonists of the p53 signaling pathway - cell viability (AID 651633; calls by dose curve; also: nearly all actives have a fitted effect of over 30% in size; also: potency is read from the fitted curve at half-maximal effect). The method, boiled down: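 p53RE-bla cells, seeded at 4,000 per well and rested 5 h at 37 C/5% CO2, received compounds in DMSO for 16 h at 37 C. CellTiter-Glo was then added, and luminescence was read after 30 min at room temperature to gauge cytotoxicity.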
Experiment [3] can be described thus: qHTS assay for small molecules that induce genotoxicity in human embryonic kidney cells expressing luciferase-tagged ATAD5 - cell viability (AID 651634; calls by dose curve; also: nearly all actives have a fitted effect of over 25% in size; also: potency is read from the fitted curve at half-maximal effect). In a few lines:
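Cytotoxicity counter-readout: after 15.5 hr compound treatment at 37C, live-cell protease activity in ATAD5-luciferase HEK293T cells measured by CellTiter-Fluor fluorescence, 30 min development at 37C.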

Experiment [4] is described as follows: qHTS assay for small molecule disruptors of the mitochondrial membrane potential - cell viability (AID 720634; calls by dose curve; also: nearly all actives have a fitted effect of over 20% in size; also: potency is read from the fitted curve at half-maximal effect). The method, boiled down:
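Cytotoxicity was quantified from ATP content by CellTiter-Glo luminescence in the same wells as the MMP dye read-out. HepG2 (2,000 cells/well) were plated overnight and exposed to compounds for 1 hr at 37 C.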

Experiment [5] in a line: qHTS assay for small molecule disruptors of the mitochondrial membrane potential (AID 720635). Also: potency is read from the fitted curve at half-maximal effect. In a few lines:
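HepG2 cells (2,000/well) attached overnight at 37C, then took compound for 1 hr at 37C, 5% CO2. Mito-MPS dye was added for 30 min; fluorescence was read at 490/535 nm (monomers) and 540/590 nm (aggregates).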

Experiment [6] is described as follows: qHTS assay to test for compound auto fluorescence at 590 nm (red) in HepG2 cells (AID 720674). In a few lines: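 Rose Bengal sodium served as the red fluorophore standard. HepG2 monolayers (overnight attachment, MEM with 10% FBS) were exposed to test compounds for 1 hr at 37 C and read at Ex 540/Em 590 nm.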
The nature of experiment [7]: qHTS assay to test for compound auto fluorescence at 535 nm (green) in HepG2 cells (AID 720675).
A short description of experiment [8]: qHTS assay to test for compound auto fluorescence at 460 nm (blue) in HEK293 cells (AID 720678). The method, boiled down: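 Measured: blue fluorescence (Ex 405/Em 460 nm) of compound-treated HEK293 cells, incubated overnight at 37C with 5% CO2 and scaled to triamterene equivalents.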
A short description of experiment [9]: qHTS assay to test for compound auto fluorescence at 590 nm (red) in HEK293 cells (AID 720679). The method, boiled down: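 Using HEK293 cells at 2,000 per well, the screen added 23 nL of each compound after cell attachment and incubated overnight (37C, 5% CO2). The plate reader then captured red-label fluorescence, Ex/Em 540/590nm.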
Experiment [10] in a line: qHTS assay for small molecule agonists of the p53 signaling pathway (AID 651631; calls by dose curve; also: nearly all actives have a fitted effect of over 15% in size; also: potency is read from the fitted curve at half-maximal effect). The method, boiled down: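 Beta-lactamase reporter activity under p53 response elements was quantified in HCT-116 cells by FRET fluorescence, following 16 h incubation with test compounds at 37 °C and 2 h substrate development at room temperature.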

Values joined by “and” are separate entries in the source; they are usually repeats but may differ in a detail not shown here. Equal entries are not always repeated. Records with an inconclusive call do not appear. More than one record can exist for a structure, and the calls need not agree. Active and inactive are the calls of the source. Unless noted, calls follow the shape of the dose curve; as a rule, active = well fitted curve in the direction sought with a large enough effect in the repeat runs; inconclusive = weak or mixed curves; inactive = no such curve, though single readings can be large; an effect the other way counts as inactive or inconclusive.
% is scaled to controls: 0 for no effect and ±100 for the full control effect.

As to `Nc1ccc(Cl)cc1`, the outcome in [1], in [6], in experiment [7], in experiment [8] and in [9] was inactive. In addition, the Potency entry in experiment [2], in experiment [3], in experiment [4] and in [5] was “inactive” throughout.
For the molecule `CNC`, the Potency result in experiment [10], in experiment [2], in experiment [4] and in [5] was “inactive” throughout. The result in experiment [6], in experiment [7], in experiment [8] and in experiment [9] was inactive.
Take `CC(=O)[O][Hg][c]1ccccc1`: the Potency was 596 nM (active) and 762 nM (active) and 1.22 µM (active) in experiment [10]; 473 nM (active) and 382 nM (active) and 386 nM (active) in experiment [2]; 1.68 µM (active) and 606 nM (active) and 1.37 µM (active) in experiment [3]; 5.31 µM (active) and 1.21 µM (active) and 2.43 µM (active) in experiment [4]; 4.73 µM (active) and 1.08 µM (active) and 1.93 µM (active) in experiment [5]. Moreover, the molecule was called inactive in [1], in [6], in [7], in experiment [8] and in experiment [9].
As for `COc1ccc(N)cc1`, the Potency entry in experiment [10], in [2], in [3], in experiment [4] and in experiment [5] was “inactive” each time. Also, the molecule was called inactive in experiment [1], in experiment [6], in experiment [7], in [8] and in experiment [9].
Turning to `O=C(O)COc1ccc(Cl)cc1Cl`, the Potency entry in [10], in experiment [2], in experiment [3], in [4] and in [5] was “inactive” each time. Besides, the molecule was classed as inactive in experiment [6], in [7], in experiment [8] and in experiment [9].
Take `O=C(O)CC(O)(CC(=O)O)C(=O)O`: the Potency result in [10], in experiment [2], in [3], in experiment [4] and in experiment [5] was “inactive” throughout. In addition, the outcome in experiment [1], in experiment [6], in [7], in experiment [8] and in [9] was inactive.
On to `N#CS`, for which the Potency entry in experiment [10], in experiment [2], in experiment [3], in experiment [4] and in experiment [5] was “inactive” in each case. In addition, the molecule was called inactive in experiment [6], in [7], in experiment [8] and in experiment [9].
Consider `O=C(O)C(Cl)(Cl)Cl`, for which the Potency entry in experiment [10], in experiment [2], in experiment [3], in experiment [4] and in [5] was “inactive” each time. The outcome in [1], in experiment [6], in experiment [7], in experiment [8] and in [9] was inactive.
Take `O=C(O)c1nc(Cl)ccc1Cl`: the Potency entry in [10], in [2], in experiment [3], in experiment [4] and in experiment [5] was “inactive” in each case. Also, the molecule was called inactive in experiment [1], in experiment [6], in [7], in [8] and in experiment [9].
For the molecule `CC[n+]1ccccc1`, the molecule was classed as inactive in [1], in experiment [6], in [7], in experiment [8] and in [9]. In addition, the Potency result in [2], in experiment [3], in experiment [4] and in [5] was “inactive” in each case.
For the molecule `C[C@]12CCC(=O)C=C1CC[C@@H]1[C@@H]2CC[C@]2(C)C(=O)CC[C@@H]12`, the Potency result in experiment [10], in [2], in experiment [3], in experiment [4] and in [5] was “inactive” each time. The call in [1], in [6], in [7], in [8] and in [9] was inactive.
In the case of `CCC(=O)C(CC(C)N(C)C)(c1ccccc1)c1ccccc1` (configuration not stated), the Potency result in experiment [10], in experiment [2], in experiment [3], in experiment [4] and in experiment [5] was “inactive” each time. The molecule was classed as inactive in experiment [1], in experiment [6], in experiment [7], in experiment [8] and in experiment [9].
On to `C1CCC(NC2CCCCC2)CC1`, for which the Potency result in experiment [10], in experiment [2], in [3], in experiment [4] and in [5] was “inactive” each time. Besides, the molecule was called inactive in experiment [1], in [6], in experiment [7], in experiment [8] and in [9].
For the molecule `CCOP(=S)(OCC)Oc1ccc2c(C)c(Cl)c(=O)oc2c1`, the Potency result in experiment [10], in [2] and in [3] was “inactive” in each case. Further, the Potency result in [4] was “inactive and 24.3 µM (active)”; in experiment [5], 19.5 µM (active) and 61.1 µM (active). For the same molecule, the call in experiment [6], in [7], in experiment [8] and in experiment [9] was inactive.
For the molecule `Oc1ccccc1-c1ccccc1`, the Potency entry in [10], in experiment [2], in [3] and in experiment [4] was “inactive” in each case. Also, the molecule was classed as inactive in experiment [1], in experiment [6], in experiment [7], in [8] and in [9]. Moreover, the Potency in experiment [5] is 21.7 µM (active) [middle of 4 runs].
Regarding `O=[N+]([O-])c1ccccc1O`, the Potency result in experiment [10], in experiment [2], in experiment [3], in experiment [4] and in experiment [5] was “inactive” each time. For the same molecule, the outcome in experiment [1], in experiment [6], in experiment [7], in [8] and in experiment [9] was inactive.
For `CCCCCCCCCCCCCCCCn1cc[n+](C)c1`, the Potency result in experiment [10] was “inactive”. Besides, the molecule was called inactive in experiment [1], in experiment [6], in experiment [7], in [8] and in experiment [9]. In addition, the Potency is 27.9 µM (active) and 69.2 µM (active) and 30.7 µM (active) in [2]; 17.6 µM (active) and inactive and 17.4 µM (active) in [5].
For `CCCC[N+]1(C)CCCCC1`, the molecule was classed as inactive in [1], in experiment [6], in experiment [7], in experiment [8] and in experiment [9]. Besides, the Potency entry in experiment [2], in experiment [3], in [4] and in experiment [5] was “inactive” each time.
For `COCC(=O)N(c1c(C)cccc1C)C(C)C(=O)OC` (configuration not stated), the Potency entry in experiment [10], in [2], in experiment [3], in experiment [4] and in experiment [5] was “inactive” in each case. Also, the outcome in experiment [1], in experiment [6], in experiment [7], in [8] and in experiment [9] was inactive.
`Nc1ccccc1`: the Potency result in experiment [10], in experiment [2], in [3], in [4] and in [5] was “inactive” in each case. Also, the molecule was called inactive in experiment [1], in experiment [6], in [7], in [8] and in experiment [9].
As to `O=C(O)C(Cl)Cl`, the molecule was classed as inactive in experiment [1], in [6], in [7], in experiment [8] and in [9]. The Potency entry in experiment [2], in experiment [3], in [4] and in [5] was “inactive” each time.
For the molecule `Nc1ccc(-c2ccc(N)cc2)cc1`, the Potency entry in [10], in experiment [2], in experiment [3] and in experiment [4] was “inactive” each time. Further, the outcome in experiment [1], in [6], in experiment [7], in experiment [8] and in experiment [9] was inactive.
Take `COP(=O)(OC)C(O)C(Cl)(Cl)Cl` (configuration not stated): the Potency result in [10], in [2], in [3], in experiment [4] and in experiment [5] was “inactive” in each case. Also, the outcome in [1], in experiment [6], in experiment [7], in experiment [8] and in [9] was inactive.
With `CCNc1nc(Cl)nc(NCC)n1`, the Potency result in experiment [10], in experiment [2], in [3], in [4] and in experiment [5] was “inactive” in each case. Also, the molecule was called inactive in experiment [1], in [6], in experiment [7], in [8] and in experiment [9].
For `O=P1(N(CCCl)CCCl)NCCCO1` (configuration not stated), the Potency result in experiment [10], in experiment [2], in experiment [3], in experiment [4] and in experiment [5] was “inactive” each time. Besides, the result in experiment [1], in experiment [6], in experiment [7], in experiment [8] and in [9] was inactive.
Consider `Cc1cc(-c2ccc(N)c(C)c2)ccc1N`, for which the Potency result in [10], in [2], in experiment [3], in [4] and in [5] was “inactive” in each case. Also, the molecule was classed as inactive in [1], in experiment [6], in experiment [7], in experiment [8] and in [9].
With `CCn1cc[n+](C)c1C`, the outcome in experiment [1], in experiment [6], in experiment [7], in experiment [8] and in experiment [9] was inactive. In addition, the Potency entry in experiment [2], in [3], in experiment [4] and in [5] was “inactive” in each case.
As to `OCCOc1ccccc1`, the Potency result in experiment [10], in experiment [2], in experiment [3], in [4] and in experiment [5] was “inactive” in each case. For the same molecule, the outcome in experiment [1], in experiment [6], in experiment [7], in [8] and in experiment [9] was inactive.
As for `CCCC[N+]1(C)CCCC1`, the Potency result in experiment [10], in experiment [2], in experiment [3], in [4] and in [5] was “inactive” throughout. The call in [1], in [6], in experiment [7], in [8] and in experiment [9] was inactive.
Take `Nc1ccc(-c2ccc(N)c(Cl)c2)cc1Cl`: the Potency in experiment [10] was 9.74 µM (active) and 12.8 µM (active) and 21.7 µM (active); in experiment [2], 54.8 µM (active) and inactive; in [3] it was 54.8 µM (active) and 57 µM (active) and 54.5 µM (active); in experiment [4], 27.4 µM (active) and 50.8 µM (active) and 34.4 µM (active); in [5], 5.48 µM (active) and 16.1 µM (active) and 8.63 µM (active). The molecule was classed as inactive in experiment [1], in experiment [6], in experiment [7], in experiment [8] and in experiment [9].

The values above are taken from PubChem BioAssay (Tox21).
